# In PubChem BioAssay AID651920 (Broad Institute, 2012):
# Results with a measured potency or affinity are listed apart. Activity calls are given as the source filed them.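 The calls were made as follows: active = compounds lowering viability with a fitted half-maximal potency at or below twice the top tested dose; inconclusive = flat fit showing 30 to 70% loss, or poor fit; inactive = the rest.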
# Assay: cytotoxicity in primary human melanocytes, dose response, cytotoxicity control, cell-based, plate reader, dry powder (AID 651920)
# Details: ATP luminescence, 24 h; series mostly up to 35 µM; activity change, negative = viability loss: at the top concentration
row,SMILES,"activity change, negative = viability loss"
1,NC1=C(NS(=O)(=O)c2cccs2)C(=O)c2ccccc2C1=O,8.73% (inactive)
2,O=C1C(Nc2ccc(F)cc2)=C(N2CCCCC2)C(=O)c2ccccc21,-0.278% (inactive)
3,NC1=C(NS(=O)(=O)c2ccc(Br)s2)C(=O)c2ccccc2C1=O,6.49% (inactive)
4,O=C1C(Nc2ccc(Br)cc2)=C(N2CCCCC2)C(=O)c2ccccc21,4.72% (inactive)
5,NC1=C(NS(=O)(=O)c2ccccc2)C(=O)c2ccccc2C1=O,8.49% (inactive)
6,O=C1C(Nc2cccc(Cl)c2)=C(N2CCCC2)C(=O)c2ccccc21,-2.73% (inactive)
7,CC(C)N1CCN(C2=C(Nc3ccc(F)cc3F)C(=O)c3ccccc3C2=O)CC1,-11.3% (inactive)
8,CCN1CCN(C2=C(Nc3ccc(F)cc3F)C(=O)c3ccccc3C2=O)CC1,12% (inactive)
9,CN1CCN(C2=C(Nc3ccc(F)cc3F)C(=O)c3ccccc3C2=O)CC1,3.7% (inactive)
10,CC(C)N1CCN(C2=C(Nc3ccc(F)cc3)C(=O)c3ccccc3C2=O)CC1,4.05% (inactive)
11,O=C1C=C(Nc2ccccc2)C(=O)c2ccccc21,6.12% (inactive)
12,Cc1ccc(NC2=CC(=O)c3ccccc3C2=O)cc1,3.64% (inactive)
13,NC1=C(NS(=O)(=O)c2ccc(Br)cc2)C(=O)c2ccccc2C1=O,0.856% (inactive)
14,O=C1C(Nc2ccc(Cl)cc2)=C(N2CCCC2)C(=O)c2ccccc21,-6.05% (inactive)
